Hits are enriched below; roughly 17% of the tested compounds scored in any of these assays.
TDP1 inh: blocks human tyrosyl-DNA phosphodiesterase 1. Q9NUW8. recombinant TDP1, AlphaScreen DNA substrate cleavage. Potency, µM (series often up to 130 µM), usual class: inhibitors. 350,000 tested, 0.28% active. AID 485290; further: nearly all actives have a fitted effect of over 40% in size
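Compounds were preincubated with Tdp1 (1 nM final) for 15 min at room temperature before substrate (15 nM final) started a 5 min reaction; beads (10 ug/ml final) were then added for 10 min before AlphaScreen detection.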
TDP1 cell noCPT: qHTS for Inhibitors of human tyrosyl-DNA phosphodiesterase 1 (TDP1): qHTS in cells in absence of CPT; Potency, µM (titrated, usually from 46.2 µM), usual class: inhibitors; AID 686978, 2013; DT40 Tdp1-/- hTDP1 cells, no CPT, ATP luminescence, 48 h; 420,000 tested, 15% active; further: nearly all actives have a fitted effect of over 55% in size
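Camptothecin absent (DMSO only). Human TDP1-complemented DT40 knockout cells, 400 cells/well, 37 °C for minimum 48 hr; ATP measured via CellTiter-Glo, 30 min dark incubation, luminescence.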
DT40 TDP1 CPT: DT40-hTDP1 cell growth loss with CPT. chicken DT40 Tdp1-/-;hTDP1 cells + 20 nM CPT, ATP luminescence, 48 h. Potency, µM (top dose mostly 46.2 µM), actives largely listed as inhibitors. 420,000 tested, 12% active. AID 686979; further: nearly all actives have a fitted effect of over 55% in size
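Chicken DT40 Tdp1-/- cells stably complemented with human TDP1 were seeded at 400 cells/well in medium containing 20 nM camptothecin, exposed to pin-transferred compounds, and grown at 37 °C for at least 48 hr. Viability was read as ATP luminescence.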
ClpP mod: qHTS Assay for Activators of ClpP; purified B. subtilis ClpP, FRET peptide cleavage, 20 min; Potency, µM (titrated, usually from 57.5 µM); 340,000 tested, 1.9% active; active means well fitted falling curve with a large enough effect; inconclusive means small, poorly fitted or top-dose-only effect; inactive means no such curve, though single readings can be large or run the other way; further: the source files actives as falling curves though it sought activators and does not explain the sign; nearly all actives have a fitted effect of over 65% in size
Target sequence (P80244 whole entry, looked up): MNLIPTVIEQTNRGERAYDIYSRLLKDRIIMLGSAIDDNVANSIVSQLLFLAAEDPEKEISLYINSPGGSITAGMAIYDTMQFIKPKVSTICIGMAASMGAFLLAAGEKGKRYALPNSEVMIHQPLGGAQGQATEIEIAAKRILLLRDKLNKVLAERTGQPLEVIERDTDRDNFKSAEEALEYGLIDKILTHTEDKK
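Purified B. subtilis ClpP, 10 microg/mL final in Tris/HCl pH8 with KCl, BSA, glycerol and Tween-20, cleaved an Abz/nitrotyrosine-quenched decapeptide. Fluorescence (ex 320, em 430) was read at 0 and 20 min at room temperature. Delta was normalized to 5.8 microM ADEP and DMSO/no-enzyme controls.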
ClpP inh valid: inhibits B. subtilis ClpP protease, hit validation; shares compounds with ClpP mod; purified B. subtilis ClpP, FRET-FV substrate cleavage, 20 min; Potency, µM (highest dose often 57.5 µM), most hits filed as inhibitors; 470 tested, 40% active; AID 743245; further: nearly all actives have a fitted effect of over 70% in size
Hits are given with their value; . = inactive; ? = inconclusive; / = no result shown; [ ] = dose if it differs, or a comment. Unless noted, the call rests on the fitted dose curve; in most records, active means well fitted curve in the direction sought with a large enough effect; inconclusive means small, poorly fitted or top-dose-only effect, or another doubt; inactive means no such curve, though single readings can be large; an effect the other way counts as inactive or inconclusive.

SMILES	TDP1 inh	TDP1 cell noCPT	DT40 TDP1 CPT	ClpP mod	ClpP inh valid
COc1ccccc1NC(=O)c1oc2ccccc2c1NC(=O)c1ccco1	.	?	.	.	22µM
CCOC(=O)c1c(C2CC2)csc1NC(=O)COC(=O)CCS(=O)(=O)c1ccc(C)cc1	.	.	.	.	/
CCOC(=O)N1CCC(Nc2nc3ccccc3n3nnnc23)CC1	.	?	?	25µM	19µM
COc1ccc(-n2nc(C(=O)NCC(=O)N3CCCC3)c3ccccc3c2=O)cc1Cl	.	?	.	/	/
C/C(=N\N=C(/N)c1nonc1N)c1ccc2c(c1)OCO2	/	.	.	.	/
CCOC(=O)C1CCN(S(=O)(=O)c2ccc3oc(=O)ccc3c2)CC1	/	.	.	/	/
c1ccc2nc(-c3nc4ccccc4o3)ccc2c1	.	?	14µM	8.9µM	22µM
NC(=O)CN1C(=O)C(O)(CC(=O)/C=C\C=C\c2ccccc2)c2ccccc21 (centres undefined)	.	?	?	.	/
Cc1ccc(-c2cc3nc(-c4ccccc4)cc(N4CCOCC4)n3n2)cc1	.	?	.	8.9µM	34µM
COC(=O)c1cc2sccc2n1Cc1ccc(F)cc1	.	.	.	.	/
C=CCNS(=O)(=O)NC(=O)C1=C(N2CCCC2)COC1=O	.	.	.	.	/
CC(C)(C)c1ccc(C(=O)NCc2nnc(SCC(=O)N3CCCC3)o2)cc1	/	?	.	.	/
COc1ccc(NC(=O)CN2CCC(NC(=O)c3ccc(OC)cc3)CC2)cc1	/	.	.	.	/
CCOc1ccc(N(C(=O)CNC(=O)c2ccco2)C(C(=O)NC2CCCC2)c2ccco2)cc1 (centres undefined)	.	.	.	3.2µM	.
Cc1ccc(C)c(NC(=O)C(OC(=O)c2cnc(C)cn2)c2ccccc2)c1 (centres undefined)	/	.	.	.	.
CC(=O)N1N=C(c2ccncc2)OC12CCCC2	.	.	.	10µM	24µM
C=CCn1c(SCC(=O)c2cccs2)nnc1-c1cccc(OC)c1	.	.	.	.	/
CCOc1ccc(CC(=O)Nc2c(C(=O)Nc3ccc(OC)cc3OC)oc3ccccc23)cc1	.	?	?	.	19µM
Cc1ccc2scc(CN3CCCC3)c2c1	/	.	.	?	/
OCCn1nc(-c2ccccc2)cc1-c1ccccc1	/	.	.	.	/
CC(C)c1ccc(Nc2ncnc3c2c(-c2ccccc2)cn3-c2ccccc2)cc1	.	?	3.7µM	2.5µM	24µM
COc1ccc(-c2ccc(N(C)C)cc2)cc1[C@H]1[C@H]2C=CC[C@@H](C)[C@@H]2C(=O)N1Cc1ccccc1	.	8.2µM	12µM	2.2µM	34µM
CCCS(=O)(=O)NC(=O)C1(C)CCCN(C(=O)COc2ccccc2)C1 (centres undefined)	/	.	.	.	/
CCOc1ccc(C(=O)NCC(=O)N2CCN(Cc3ccccc3)CC2)cc1	.	.	.	/	/
O=C(COc1ccccc1F)Nc1c(C(=O)Nc2cccc(F)c2)oc2ccccc12	.	?	.	.	?
SMILES	TDP1 inh	TDP1 cell noCPT	DT40 TDP1 CPT	ClpP mod	ClpP inh valid
Cc1ccc(C(=O)N2CCC(C(=O)NC3CCCC3)CC2)cc1	/	.	.	/	/
CC(C)c1nc2oc3c(NCC4CCCO4)ncnc3c2c2c1COC(C)(C)C2 (centres undefined)	.	15µM	?	7.1µM	22µM
CO/N=C/c1cccn1-c1nccc(N(C)C)c1C#N	/	.	.	/	/
COc1ccc(-c2cc3nc(-c4ccccc4)cc(N4CCC5(CC4)OCCO5)n3n2)cc1	/	?	26µM	7.1µM	4.9µM
Cc1ccc(C)c(OCCCC(=O)NC2CCCCC2)c1	/	?	?	3.2µM	.
CCOC(=O)c1oc2ccccc2c1NC(=O)COc1cccc(OC)c1	.	.	.	.	19µM
